Among the data in PubChem BioAssay AID602140 (NMMLSC, 2011) are inhibition values, retold here.

The structures appear in SMILES notation. Several values for one entry are separate records, joined by “and”; a condition that tells them apart may be missing. Identical values can stand only once. Some of the results follow. A number with no mark means an inactive call. The rule behind the calls is not given here.

The assay deals with Botulinum neurotoxin type F light chain protease (Clostridium botulinum). The experiment in a line: BoNT/F light chain protease inhibitors, confirmation, biochemical, flow cytometry, cherry pick 1 (AID 602140). Particulars: multiplex microsphere protease cleavage assay, at 10 µM, stronger effect = higher value.

Regarding `Cc1onc(-c2ccccc2Cl)c1C(=O)NCCn1ccc2ccccc21`, the inhibition was -5.2%. Then `CCOCC(=O)NCc1ccc2c(c1)cc(C)n2C`, with -12.1%; and `CN1CCN(c2ccc(NC(=O)c3ccccc3)cc2)CC1`, with 1.4%.

For `COc1ccc(N(CC(=O)NCCSCc2cccc(Cl)c2)S(C)(=O)=O)cc1`, the inhibition was -2.3%. The figure for `O=C(CN1CCCCCC1)Nc1c(Cl)cc(Cl)cc1Cl` is -7.6%. Consider `COc1ccc(C(=O)Nc2nc(-c3ccc(OC)cc3)c(-c3ccc([N+](=O)[O-])cc3)s2)cc1`, for which the inhibition was 4%. Then `COCc1cc(=O)[nH]c(SC)n1`, with -4.2%. The figure for `O=C(Nc1nnc(CCc2ccccc2)s1)C1CCCO1` (stereo unspecified) is -7%. For the compound `COC(=O)CN(c1nc(C)c(Cl)c(OC)n1)S(=O)(=O)c1ccc(C)cc1`, the inhibition was -0.3%. Then `CCN1CCN(C(C(=O)NC2CCCC2)c2cc3c(cc2[N+](=O)[O-])OCO3)CC1` (stereo unspecified), with -4.2%; and `CCCN1C2CCCC1CC(NC(=O)c1cccc(OC)c1)C2` (stereo unspecified), with 0.9%; and `CC(=O)Nc1ccc(Oc2ccc3c(c2)C(=O)NC3=O)cc1`, with -3.5%.

In the case of `COc1ccc(NS(=O)(=O)c2cc(C(=O)Nc3ccccc3C(=O)O)ccc2C)cc1`, the inhibition is -0.5%. The figure for `CCOc1ccc(NC(=O)CC(Cc2ccc(Cl)cc2)C(=O)O)cc1` (stereo unspecified) is -1.5%. The figure for `CN(C(=O)c1ccccn1)c1nnc(-c2ccccn2)s1` is -3.7%; for `COc1ccc(C2CC(c3cccs3)=NN2c2nc(C)c(C(C)=O)s2)cc1OC` (stereo unspecified) it is -1.7% and 7.1%.

Consider `Cc1ccccc1NC(=O)c1cc(S(=O)(=O)Nc2cccc(C(=O)O)c2)ccc1Cl`, for which the inhibition is -1.9%. Then `COc1ccc(Br)cc1CNCCc1cccc(Cl)c1`, with -10%; and `CCOCCn1c(-c2ccccc2)nc2ccccc21`, with -2.2%. Consider `O=C(O)c1cc(S(=O)(=O)NC2CCCc3ccccc32)ccc1O` (stereo unspecified), for which the inhibition is -1.4%. In the case of `COc1ccccc1C1CCN(C(=S)Nc2ccc(Br)cc2)CC1`, the inhibition is 4.3%.
